FAS-TE inh – FAS thioesterase (human) inhibition | inhibition, % at 15 µM | AID 602261 | 0.67% of 360,000 active | recombinant FAS-TE, OMFH fluorogenic substrate, fluorescence endpoint | P49327;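 active means compounds whose normalised, plate-corrected inhibition of enzyme fluorescence in the single-dose primary screen is 50% or more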
aDG glyco up – alpha-DG glycosylation activation; activation, % at 10 µM; 0.22% of 360,000 active; Pro5-aDG cells, alpha-DG glycosylation AlphaScreen (IIH6); 0% Pro5, 100% B10-LARGE cell signal; AID 624168;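 active means activation of at least 8% versus controls, or a plate z-score of at least 8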;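 further: Pro5 are CHO cells carrying HIG-tagged alpha-DG that lacks glycosylation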
m-calpain inh – blocks pig calpain II enzyme activity; inhibition, % at 16 µM; 0.37% of 220,000 active; purified calpain II, fluorogenic peptide substrate, 30 min;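 active means inhibition above about 50%, limit read from the data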
H9c2 TAG inh – triacylglycerol accumulation inhibition. 0.66% of 230,000 active. H9c2 cells, Nile Red lipid (TAG) fluorescence; cells loaded with 200 µM oleic acid. AID 651582. inhibition, % at 12.5 µM;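 active means pattern-corrected inhibition of lipid staining of at least 50% with the nuclear-stain viability signal not falling by more than 50%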
MIN6 prolif – inducers of beta-cell replication in MIN6 cells; AID 2380; 0.29% of 330,000 active; MIN6 cells proliferation, ATPlite luminescence, 48 h; cells starved in 0.2% serum; 100% = growth in 10% serum; proliferation, % at 10 µM;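 active means compounds whose signal lies at least 3.5 SD above the mean of all wells on their plate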
H9c2 protect – protects H9c2 cardiomyocytes from peroxide injury; H2O2 injury protection, ATPLite, 2 h; 0.63% of 360,000 active; AID 588492; protection from H2O2 cell death, % at 20 µM;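 active means compounds giving at least 50% protection of heart cells from peroxide-induced death in the single-dose screen, raw or plate-pattern-corrected value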
H9c2 TAG conf – triacylglycerol accumulation inhibition, confirmation; shares compounds with H9c2 TAG inh; H9c2 lipid accumulation, Nile Red fluorescence; cells loaded with 200 µM oleic acid; inhibition, % at 12.5 µM; 71% of 990 active; AID 651629;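 active means mean inhibition across replicates of 40% or more; inactive means mean inhibition below 40%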
A number is an active result; n = inactive; x = not tested or not shown. Most compounds without a hit are left out; they make up all but 2.3% or so of the library.

SMILES | FAS-TE inh | aDG glyco up | m-calpain inh | H9c2 TAG inh | MIN6 prolif | H9c2 protect | H9c2 TAG conf
O=C(Cc1ccccc1)Nc1nc(-c2cccs2)cs1 | n | n | n | 62 | n | n | n
OCCCn1c(C2CCCN2c2nc(-c3ccc(Cl)cc3)cs2)nc2cc(Cl)c(N3CCCCC3)cc21 (centres undefined) | n | n | x | 62.1 | n | n | 56.0
O=C(C[C@H]1C[C@H](C(=O)N2CCCCC2)[C@@]2(CCc3ccccc3)c3[nH]c4ccc(Cl)cc4c3CCN2C1=O)NCc1cccc(C(F)(F)F)c1 | n | n | x | 102 | x | n | 100
CCN(CC)CC(=O)Nc1ccc(-c2nc3cc(NC(=O)CN(CC)CC)ccc3o2)cc1 | n | n | n | n | n | n | x
N/C(=N\OC(=O)CCCc1ccccc1)c1ccccc1 | n | n | x | n | n | n | x
CC1(c2ccccc2)O[C@@H]2C[C@H]3[C@@H]4CCC5=CC(=O)C=C[C@]5(C)[C@@]4(F)[C@@H](O)C[C@]3(C)[C@]2(C(=O)CO)O1 (some centres undefined) | n | n | n | 53 | n | n | 55
Cc1ccc(S(=O)(=O)Nc2cc(Cl)ccc2-n2cncn2)cc1 | n | n | x | n | n | n | x
COc1cccc(CN2CC(C(=O)NCCOc3ccccc3)CCC2=O)c1 (centres undefined) | n | n | x | x | n | n | x
CC(=O)c1ccc(NC(=O)c2ccc(C)c(S(=O)(=O)N3CCOCC3)c2)cc1 | n | n | x | x | n | n | x
c1ccc(-c2nc(SCc3nc4ccccc4[nH]3)c3oc4ccccc4c3n2)cc1 | n | n | x | 74 | n | n | 88
Cc1cc(NC(=O)c2ccccc2F)n(-c2nc3ccccc3[nH]2)n1 | n | n | n | 64 | n | n | 57
CCCCOc1ccccc1NC(=O)Cn1c(-c2nonc2N)nc2ccccc21 | n | n | n | 73 | n | n | 64
Cc1cccc(C)c1NC(=O)C(c1ccccc1)N1CCN(C)CC1 (centres undefined) | x | n | x | x | x | x | x
CCCCCn1c(=O)c(F)cn(Cc2ccc(OC)c([N+](=O)[O-])c2)c1=O | n | n | n | n | n | n | x
Cc1ccc(C2c3c(C)nn(-c4ccc([N+](=O)[O-])cc4)c3N=C3C(=O)Nc4ccccc4N32)cc1 (centres undefined) | x | x | n | x | n | x | x
CC(C)(C)NC(=O)C[C@H]1C[C@H](C(=O)N2CCCCC2)[C@@]2(CCc3ccccc3)c3[nH]c4ccc(Cl)cc4c3CCN2C1=O | n | n | x | 62 | x | n | 45
O=C1CC(c2cccc(Cl)c2)c2cc3c(cc2N1)CCC3 (centres undefined) | n | n | n | x | n | n | x
C=CC[C@@H](CC(=O)N(CCO)Cc1ccccc1)C(=O)N[C@H](COC(=O)[C@@H](CC=C)CC(=O)OC(C)(C)C)Cc1ccccc1 | n | n | x | 50.0 | n | n | 69.8
Nc1ncccc1C(=O)OCC(=O)N1CCN(S(=O)(=O)c2ccc(Cl)cc2)CC1 | n | n | x | n | n | n | x
CCCC1O[C@@H]2C[C@H]3[C@@H]4CCC5=CC(=O)C=C[C@]5(C)[C@H]4[C@@H](O)C[C@]3(C)[C@]2(C(=O)CO)O1 (some centres undefined) | n | n | n | 66.3 | n | n | 79.3
COc1cc(NC(=O)c2ccccc2Cl)ccc1NC(=O)c1cccs1 | n | n | n | n | n | n | x
O=C(O)c1ccc(C2NCC(c3ccccc3Cl)c3c2[nH]c2ccccc32)cc1 (centres undefined) | n | n | n | n | n | n | x
CC(C)OC(=O)CSc1nnc(-c2cccnc2)n1N | n | n | n | n | n | n | x
Cc1ccccc1NS(=O)(=O)c1ccc(N2CCCC2=O)cc1 | n | n | n | 58 | n | n | n

High-throughput results: PubChem BioAssay, several laboratories
